This passage reports inhibition results from ChEMBL document CHEMBL3433997, “St. Jude Leishmania screening dataset” (2016).

What all share (format): functional
The target of test [1] is Solute carrier family 2, facilitated glucose transporter member 1 (Homo sapiens) (UniProt P11166). The test can be described thus: ST_JUDE_LEISH: Cytotoxicity at 2uM final concentration against transgenic Leishmania Mexicana promastigotes LmGLUT1 that are glucose transport deficient and complemented with the human glucose transporter GLUT1. Activity is measured by DNA content using SYBR green in vitro.

For test [2], the target named is Hexose transporter 1 (Plasmodium falciparum) (UniProt O97467). The test is described as follows: ST_JUDE_LEISH: Cytotoxicity at 2uM final concentration against transgenic Leishmania Mexicana promastigotes LmPfHT that are glucose transport deficient and complemented with the Plasmodium falciparum hexose transporter. Activity is measured by DNA content using SYBR green in vitro.

In test [3] the target is Glucose transporter (Leishmania mexicana) (UniProt O61059). The test can be described thus: ST_JUDE_LEISH: Cytotoxicity at 2uM final concentration against transgenic Leishmania Mexicana promastigotes LmGT2 that are glucose transport deficient and complemented with the L. Mexicana glucose transporter 2. Activity is measured by DNA content using SYBR green in vitro.

One may read the inhibition as the drop in the measured response relative to a control, in per cent.

Solute carrier family 2, facilitated glucose transporter member 1 (Homo sapiens), sequence (P11166 whole entry): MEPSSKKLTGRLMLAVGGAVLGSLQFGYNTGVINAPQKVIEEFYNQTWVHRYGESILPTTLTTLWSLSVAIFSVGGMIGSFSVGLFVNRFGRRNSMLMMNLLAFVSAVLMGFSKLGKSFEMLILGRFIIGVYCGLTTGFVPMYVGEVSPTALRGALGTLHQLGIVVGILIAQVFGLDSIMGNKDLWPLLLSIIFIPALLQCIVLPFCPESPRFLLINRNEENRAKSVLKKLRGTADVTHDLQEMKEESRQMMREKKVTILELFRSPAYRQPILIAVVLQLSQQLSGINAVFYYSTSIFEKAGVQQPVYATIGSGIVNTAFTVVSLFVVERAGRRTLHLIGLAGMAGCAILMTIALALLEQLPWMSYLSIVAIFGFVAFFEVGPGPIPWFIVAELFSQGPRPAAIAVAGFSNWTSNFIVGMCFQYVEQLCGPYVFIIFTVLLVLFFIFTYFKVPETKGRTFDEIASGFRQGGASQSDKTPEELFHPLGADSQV

On to `CCNc1cc(C(=O)N[C@@H](Cc2ccccc2)[C@H](O)CNC2(Cc3cccc(Cl)c3)CCC2)cc(N2CCCCS2(=O)=O)c1`, for which the inhibition in test [1] is -0.69%; in test [2], 0.65%; in test [3] it was 2.93%.
For `O=C1CCCN1CCCNCc1cccc(-c2ccc(-c3nc4ccccc4[nH]3)s2)c1`, the inhibition in test [1] is -0.73%; in test [2], 0.07%; in test [3], -0.46%.
Regarding `O=C(Nc1ccc(Cl)cc1)Nc1ccc(-c2ccc(-c3nc4ccccc4[nH]3)cc2)cc1`, the figures for the inhibition in test [1], in test [2] and in test [3] were 2.4%, 3.97% and 0.96%, respectively.
Turning to `CN1CCCN(c2ccnc3cc4c(cc23)N(C(=O)c2ccc(C(F)(F)F)cc2)CC4)CC1`, the values for the inhibition in test [1], in test [2] and in test [3] were 5.22%, 5.41% and 7.79%, respectively.
Regarding `Cc1ccc(F)c(CN2CCC(N3CC(c4ccccc4)(c4ccccc4)OC3=O)CC2)c1Cl`, the figures for the inhibition in test [1], in test [2] and in test [3] were 10.4%, 9.52% and 9.68%, respectively.
On the same counts, the results for `O=S(=O)(c1cccc2cccnc12)N1CCN(C2CCCCC2)CC1` are 8.16%, 8.51% and 7.83%.
`CC(C)(C)[C@@H](Nc1ccc(C#N)c2ccccc12)C(=O)NC1(Cc2ccc(O)cc2)CCCC1`: the values for the inhibition in test [1], in test [2] and in test [3] were 0.1%, -0.5% and 0.41%, respectively.
For the compound `NCc1cccc(-c2ccc(CNC3CCN(Cc4ccccc4)CC3)cc2)c1`, the inhibition in test [1] is 6.37%; in test [2] it was 2.02%; in test [3], -1.34%.
`CC(=O)c1cccc(NC(=O)c2ccc(Cl)c(S(=O)(=O)N3CCc4ccccc43)c2)c1`: the results for the inhibition in test [1], in test [2] and in test [3] were 12.1%, 11.9% and 12%, respectively.
`Cc1occc1C(=O)Nc1nc(-c2ccccn2)nc2ccsc12`: the inhibition in test [1] came out at 78.6%; in test [2] it was 73.2%; in test [3], 70%.
On the same counts, the results for `O=C(Nc1ccc(C(=O)N2CCN(CCN3CCN(c4cccc(C(F)(F)F)c4)CC3)CC2)cc1)c1ccc(OC(F)(F)F)cc1` are -1.35%, 0.14% and -2.39%.
Regarding `CN(C)c1cc(C(=O)N[C@@H](Cc2ccccc2)[C@H](O)CNC2CCCCC2)cc2[nH]ccc12`, the values for the inhibition in test [1], in test [2] and in test [3] were 5.43%, 4.72% and 7.44%, respectively.
In the case of `O=C(Cc1cccc(Cl)c1)Nc1ccc(N2CCC(NCc3ccc4ncccc4c3)CC2)cc1`, the inhibition in test [1] came out at 12.6%; in test [2], 13.6%; in test [3] it was 8.71%.
Regarding `COc1ccccc1-c1nc2c(ccc3nc(N)nc(N)c32)[nH]1`, the inhibition in test [1] was determined as 49.5%; in test [2], 58.8%; in test [3], 4.58%.
Consider `CN(C)C(=O)c1ccc(CN(Cc2ccc3c(c2)OCCO3)Cc2ccc3c(c2)OCO3)cc1`, for which the results for the inhibition in test [1], in test [2] and in test [3] were 3.62%, 3.62% and 3.97%, respectively.
On to `Cc1cnc(C(=O)Nc2ccc(-c3cccc(-c4nc5ccccc5[nH]4)c3)cc2)cn1`, for which the inhibition in test [1] is 2.19%; in test [2] it was 1.94%; in test [3] it was -0.57%.
Consider `CCOC(=O)c1ccc(NC(=O)Nc2ccc(-c3cccc(-c4nc5ccccc5[nH]4)c3)cc2)cc1`, for which the inhibition turned out to be 6.03% in test [1], 4.66% in test [2] and 1.68% in test [3].
Consider `CCCCCCCNc1cc(C)nc2ccc(OC)cc12`, for which the values for the inhibition in test [1], in test [2] and in test [3] were 16.5%, 9.23% and 12.4%, respectively.
Consider `COc1ccc(C2CC(c3cccs3)=NN2C(=O)COc2cccc(C(C)=O)c2)cc1OC` (stereo unspecified), for which the inhibition was 0.04% in test [1], -0.46% in test [2] and -2.22% in test [3].
Consider `Cc1cccc2nc(-c3ccc(-c4cccc(CNCCCNS(C)(=O)=O)c4)cc3)[nH]c12`, for which the inhibition was 0.32% in test [1], 0.24% in test [2] and -0.36% in test [3].
Regarding `O=C(C=Cc1ccc(Cl)c(Cl)c1)NCCCCCN1CCCC(CCCNS(=O)(=O)c2ccc(Br)cc2)C1` (stereo unspecified), the inhibition in test [1] amounted to 5.1%; in test [2] it was 3.96%; in test [3], 2.95%.
As for `COc1ccc(-c2nc(NC(=O)CS(=O)(=O)c3ccc(OC)cc3)sc2C)cc1`, the inhibition is 2.15% in test [1], 2.85% in test [2] and 3.47% in test [3].
